Rows were chosen to be rich in hits. Some 8.7% of all compounds tested hit in one or more screens of this group.
BAZ2B inh: BAZ2B (human) inhibition; Q9UIF8; AlphaScreen BAZ2B-H3K14Ac peptide displacement; Potency, µM (series often up to 114 µM), most hits filed as inhibitors; 360,000 tested, 4.4% active; AID 504333; note: nearly all actives have a fitted effect of over 60% in size
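Complex of BAZ2B and biotin-H3K14Ac (50 nM apiece) forms over 30 min at RT, then faces library compounds up to 110 uM for another 30 min; AlphaScreen beads added, 20 min dark incubation, luminescence read.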
HP1b chromo inh: inhibitors of HP1-beta chromodomain binding to methylated histone tails. P83916. AlphaScreen HP1-beta / biotin-H3K9me3 peptide binding. Potency, µM (titrated, usually from 114 µM), hits mostly inhibitors. 390,000 tested, 0.56% active. AID 540317; note: nearly all actives have a fitted effect of over 70% in size
Target sequence (P83916 whole entry, looked up): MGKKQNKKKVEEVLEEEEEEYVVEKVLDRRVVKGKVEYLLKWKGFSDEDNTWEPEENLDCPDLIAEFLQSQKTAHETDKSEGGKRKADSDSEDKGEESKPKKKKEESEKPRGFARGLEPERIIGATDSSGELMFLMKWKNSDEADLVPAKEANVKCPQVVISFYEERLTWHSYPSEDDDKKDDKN
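Compound inhibition of the preformed complex between 50 nM HP1-beta and 50 nM biotinylated H3K9me3 peptide was read by AlphaScreen. Buffer was PBS pH 7.4 with 0.01% Tween-20. Incubations ran 30 min at room temperature, with 10 ug/mL donor/acceptor beads.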
G9a inh: G9a (human) methyltransferase inhibition | Q96KQ7 | AID 504332 | G9a H3K9 monomethylation, AlphaScreen, 2 h | 350,000 tested, 8.8% active | Potency, µM (top dose mostly 102 µM), hits mostly inhibitors; note: nearly all actives have a fitted effect of over 75% in size
Target sequence (Q96KQ7 913-1193 limits assumed): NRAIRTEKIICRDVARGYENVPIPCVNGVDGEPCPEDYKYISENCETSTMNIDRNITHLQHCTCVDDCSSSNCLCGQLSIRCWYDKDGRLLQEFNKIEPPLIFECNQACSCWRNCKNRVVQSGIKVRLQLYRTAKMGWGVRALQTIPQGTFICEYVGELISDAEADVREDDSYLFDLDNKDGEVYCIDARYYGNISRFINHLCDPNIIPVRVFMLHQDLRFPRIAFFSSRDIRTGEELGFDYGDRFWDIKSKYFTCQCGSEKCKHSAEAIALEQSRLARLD
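Readings reflect AlphaScreen signal from monomethyl-H3K9 antibody detection. HMT at 20 nM; substrate b-H3K9 500 nM; cofactor SAM 20 uM; 2 h RT reaction; compounds tested as titrations in qHTS with 15 min preincubation.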
Sfp inh: inhibitors of Bacillus subtilis Sfp phosphopantetheinyl transferase. Q9F4F7. Biochemical Sfp PPTase activity, qHTS. Potency, µM, usual class: inhibitors. 310,000 tested, 3.5% active. AID 1490;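 note: the enzyme is Sfp with the accession as filed and its product quenches rhodamine fluorescence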
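Sfp 15 nM + cpd, 15 min RT; start w/ rhodamine-CoA 5 uM, BHQ-2-YbbR 12.5 uM (final); 50 mM Hepes pH 7.6, 10 mM MgCl2, 0.01% NP-40, 0.01% BSA; read 525/598 nm at 0 and 30 min.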
ALOX12 inh: ALOX12 (human) lipoxygenase inhibition | P18054 | purified 12hLO, xylenol orange hydroperoxide absorbance | Potency, µM (doses to about 108 µM), usual class: inhibitors | 580,000 tested, 1.1% active | AID 1671190
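Purified human 12hLO (150 nM final) in 25 mM Hepes, 0.01% Triton X-100, pH 7.0 was preincubated 15 min at room temperature with compound. Then 40 uM arachidonic acid was added, 30 min. Hydroperoxide was read by Fe-XO absorbance ratio 573/405 nm.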
JMJD2A Tudor inh: blocks the human JMJD2A Tudor domain; Potency, µM (series often up to 114 µM), hits mostly inhibitors; AlphaScreen JMJD2A-Tudor / H3K4me3 peptide binding; 390,000 tested, 4.4% active; note: nearly all actives have a fitted effect of over 50% in size
Each line names hits and unclear results; the compound was inactive in the other large screens. Calls come from the whole dose curve; as a rule, active = well fitted curve in the direction sought with a large enough effect; inconclusive = small, poorly fitted or top-dose-only effect, or another doubt; inactive = no such curve, though single readings can be large; an effect the other way counts as inactive or inconclusive.

COc1ccc(-c2c(NC(=O)c3cccs3)oc3c(C)cccc3c2=O)cc1OC	none (no result: BAZ2B inh, HP1b chromo inh, G9a inh, Sfp inh, JMJD2A Tudor inh)
CN1CCN(C(=S)c2cn(Cc3ccccc3)c3ccccc23)CC1	BAZ2B inh inconclusive, G9a inh 45µM, JMJD2A Tudor inh inconclusive
Cc1c(NC(=O)c2cc(-c3ccccc3)on2)c(=O)n(-c2ccccc2)n1C	ALOX12 inh inconclusive, JMJD2A Tudor inh 100µM
Cc1ccc(C(=O)NCC(c2cccnc2)N2CCc3ccccc3C2)cc1C (configuration not stated)	BAZ2B inh 13µM, G9a inh inconclusive, JMJD2A Tudor inh inconclusive (no result: Sfp inh)
CC(Cn1cccn1)C(=O)N1CCC(Oc2ccccc2)(C(=O)O)CC1 (configuration not stated)	none (no result: BAZ2B inh, HP1b chromo inh, G9a inh, Sfp inh, JMJD2A Tudor inh)
C/C(=C\c1cc2ccccc2o1)C1Nc2cccc3cccc(c23)N1	HP1b chromo inh inconclusive, ALOX12 inh inconclusive, JMJD2A Tudor inh inconclusive (no result: Sfp inh)
Cc1cc(N=O)c(C)cc1O	none (no result: BAZ2B inh, HP1b chromo inh, G9a inh, Sfp inh, JMJD2A Tudor inh)
O=C(c1ccccc1)N1N=C(c2ccco2)CC1c1cccs1 (configuration not stated)	BAZ2B inh inconclusive, HP1b chromo inh inconclusive, ALOX12 inh inconclusive, JMJD2A Tudor inh 35.5µM (no result: G9a inh)
COC(=O)c1cc(OC(=O)CCS(=O)(=O)c2ccc(C)cc2)cc(C(=O)OC)c1	none (no result: BAZ2B inh, HP1b chromo inh, G9a inh, Sfp inh, JMJD2A Tudor inh)
COC(=O)c1sccc1NC(=O)/C=C/c1c(Cl)cccc1Cl	Sfp inh 40µM
O=S(=O)(c1ccc(-c2n[nH]c(=S)o2)cc1)N1CCCC1	G9a inh 35µM
COCc1cc(=O)n(CC(=O)Nc2ccccc2F)c(N2CCOCC2)n1	none (no result: BAZ2B inh, HP1b chromo inh, G9a inh, Sfp inh, JMJD2A Tudor inh)
CC12CCC(C(=O)n3c1nc1ccccc13)C2(C)C (configuration not stated)	none
COc1cccc(NC(=O)C(OC(=O)c2cnc(C)cn2)c2ccccc2)c1 (configuration not stated)	G9a inh 45µM, ALOX12 inh inconclusive (no result: Sfp inh)
COc1ccc(Nc2nc(-c3ccc(OC)cc3)nc3ccccc23)cc1	none (no result: BAZ2B inh, HP1b chromo inh, G9a inh, Sfp inh, JMJD2A Tudor inh)
CCC(C)NCCOCCOc1ccccc1-c1ccccc1 (configuration not stated)	BAZ2B inh 50µM, HP1b chromo inh inconclusive, G9a inh 13µM, ALOX12 inh inconclusive, JMJD2A Tudor inh 3.5µM
CC(C)COc1ccc(-c2nn(-c3ccccc3)cc2/C=C2/SC(=S)N(CC(=O)O)C2=O)cc1	BAZ2B inh 45µM, HP1b chromo inh 40µM, G9a inh 50µM, ALOX12 inh 45µM, JMJD2A Tudor inh 45µM
CC1CCc2c(C(=O)NCc3ccco3)csc2C1 (configuration not stated)	G9a inh 56µM
CC(=O)Nc1ccc2nc(-c3ccc(Br)o3)[nH]c2c1	G9a inh inconclusive
Cc1ccc(C2=NN(C(=O)CCC(=O)O)C(c3cccs3)C2)cc1 (configuration not stated)	none
CC(=O)c1ccc2noc(-c3cccc(C)c3)c2c1	G9a inh 17.8µM
O=C1c2ccccc2NC(c2ccc(Cl)cc2Cl)N1O (configuration not stated)	ALOX12 inh 10µM
COC(=O)c1ccc(C)c(N(CCO)CCO)c1	G9a inh 25µM
FC(F)(F)c1cccc(Oc2ncnc3scc(-c4ccccc4)c23)c1	none (no result: BAZ2B inh, HP1b chromo inh, G9a inh, Sfp inh, JMJD2A Tudor inh)
CCCc1c(C(=O)OCC)sc(N)c1C#N	BAZ2B inh inconclusive, HP1b chromo inh inconclusive, G9a inh inconclusive, Sfp inh 63µM
CCc1nc(-c2c3n(c(=O)n(CC(=O)Nc4ccc(C)cc4C)c2=O)CCCCC3)no1	none (no result: BAZ2B inh, HP1b chromo inh, G9a inh, Sfp inh, JMJD2A Tudor inh)
COc1ccc(Oc2ccc(CNc3ncccn3)cn2)cc1	none (no result: BAZ2B inh, HP1b chromo inh, G9a inh, Sfp inh, JMJD2A Tudor inh)
C/C(CC(=O)NC12CC3CC(CC(C3)C1)C2)=N\NC(=O)c1cnccn1	Sfp inh 50µM
CCN(CC)c1ccc(NC(=O)COc2ccc(-n3cnnn3)cc2)cc1	HP1b chromo inh inconclusive, ALOX12 inh inconclusive, JMJD2A Tudor inh 50.1µM (no result: BAZ2B inh, G9a inh, Sfp inh)
